In all, about 100,000 compounds went through this assay and about 770 (0.77%) were called active. The full list was thinned out, with actives kept by preference. Values without a mark were called inactive. No stated cut-off is given here; in the data, active means inhibition above about 50%; inactive means the rest.

Results on 97 molecules are retold here after PubChem BioAssay AID372 (MTDP, 2006).

For this experiment, the target named is Gag-Pol polyprotein (Human immunodeficiency virus type 1 group M subtype B (isolate HXB2)) (UniProt P04585). The experiment can be described thus: RNase H inhibition, HIV 1 Gag Pol polyprotein, FRET biochemical assay, screening (AID 372). Conditions: HIV-1 RT RNase H, FRET RNA/DNA substrate fluorescence; at 10 µM; hits give high values.
`O=C1NC(=O)c2ccc3c4c(ccc1c24)CC3`: the inhibition – broadly, the share of the control response that was lost under treatment – is 2%.

Turning to `O=C(Nc1ccc(Cl)c(-c2nc3ccccc3s2)c1)c1ccccc1F`, the inhibition is 14%.

In the case of `CCC(=O)Nc1ccc2nc(SCC(=O)Nc3ccc(C(C)=O)cc3)sc2c1`, the inhibition is 14%.

As for `COc1ccc(-n2cccc2/C=C2/SC(=O)N(C)C2=O)cc1`, the inhibition is 53% (active).

For `CN1C(=O)C(=Cc2ccc(I)o2)C(=O)N(C)C1=S`, the inhibition is 21%.

On to `Cc1ccc(NC(=O)Cc2ccc(Br)cc2)cc1`, for which the inhibition is 14%.

As for `Cc1ccc(N=C2NC(=O)/C(=C/c3ccccc3)S2)cc1`, the inhibition is 9%.

`CC(=O)/C(=C1\NC(C)(C)Cc2ccccc21)c1ccccc1`: the inhibition is 3%.

In the case of `Cc1ccc(C(=O)NC(=S)Nc2ccc(O)c(-c3nc4ccccc4s3)c2)cc1`, the inhibition was 37%.

With `O=C(Nc1c(C(=O)Nc2ccc(Br)cc2)cnn1-c1ccccc1)c1ccco1`, the inhibition was 8%.

In the case of `O=C(/C=C/c1ccco1)Nc1nc(-c2ccc(Br)cc2)cs1`, the inhibition was 15%.

Take `COC(=O)c1c(C)oc2ccc(OS(C)(=O)=O)cc12`: the inhibition is 0%.

As to `CC(NC(=O)CSCc1ccccc1Cl)c1ccccc1` (configuration not stated), the inhibition was 54% (active).

Consider `Brc1ccc(N2COc3ccc4ccccc4c3C2)cc1`, for which the inhibition is 18%.

As for `CCOc1ccccc1OCCCCOc1c(Cl)cc(C)cc1Cl`, the inhibition is 23%.

As to `Cc1ccc(C(=O)CSc2nc(N)c(C#N)c(-c3ccc(O)cc3)c2C#N)cc1`, the inhibition is 47%.

As for `O=C(COc1ccccc1Cl)Nc1cccc(NC(=O)c2ccccc2)c1`, the inhibition was 6%.

On to `CC(=O)N(C1=C(Cl)C(=O)c2ccccc2C1=O)c1ccc(Br)cc1`, for which the inhibition was 69% (active).

For the molecule `COc1ccc(C=Nc2ccc(Cl)c(Cl)c2)c2ccccc12`, the inhibition was 32%.

`CCOc1ccc(NC(=S)NC(=O)/C=C/c2ccc(OC)c(OC)c2)c([N+](=O)[O-])c1`: the inhibition was 2%.

Turning to `CC1=C(C(=O)OCC(C)C)C(c2cccc(O)c2)C2=C(CC(c3ccc(Cl)cc3)CC2=O)N1` (configuration not stated), the inhibition is 21%.

Consider `CCCCC(O)(CCCC)c1ccccc1O`, for which the inhibition is 3%.

Take `COc1cc(/C=C2/SC(=S)NC2=O)cc(Cl)c1OCC(C)COc1ccccc1` (configuration not stated): the inhibition is 50% (active).

For `CCOC(=O)C1=C(C)N=c2s/c(=C\c3ccc(-c4cc(C)c(C)c([N+](=O)[O-])c4)o3)c(=O)n2C1c1ccc(OC)c(OC)c1` (configuration not stated), the inhibition was 51% (active).

As to `COc1ccc(N2CC(C(=O)N/N=C/c3ccc(OC)c(OC)c3)CC2=O)cc1` (configuration not stated), the inhibition is 3%.

Take `Cc1ncc(CO)c(/C=N/Nc2ccccc2)c1O`: the inhibition is 13%.

Regarding `CC(C(=O)O)n1c(O)c(/C=C2/C=Nc3ccccc32)sc1=S` (configuration not stated), the inhibition was 4%.

Take `CCOc1ccc(C(=O)Nc2ccc3oc(-c4ccc(CC)cc4)nc3c2)cc1[N+](=O)[O-]`: the inhibition is 16%.

In the case of `COc1ccc(/C=N/OCC(=O)N2CCN(C(c3ccccc3)c3ccccc3)CC2)cc1OC`, the inhibition is 45%.

Regarding `O=C(CSc1nc2ccccc2o1)c1ccc(-c2ccccc2)cc1`, the inhibition is 14%.

For `CCOc1ccc(Cc2c(O)n(-c3ccccc3)c(=S)[nH]c2=O)cc1`, the inhibition is 18%.

Consider `CN1CCN(C2=NC(=O)/C(=C/c3ccc4c(c3)OCO4)S2)CC1`, for which the inhibition is 8%.

As for `CCN(CC)C(=O)c1sc(NC(=O)c2cc(Cl)ccc2OC)c(C#N)c1C`, the inhibition is 7%.

In the case of `COC(=O)C1=C(C)NC(=S)NC1c1cc(Br)ccc1OCc1ccccc1` (configuration not stated), the inhibition was 11%.

On to `Cc1ccc(-c2nc3ccccc3o2)cc1NC(=S)NC(=O)c1ccccc1C`, for which the inhibition is 12%.

On to `CCOC(=O)c1cc(-c2ccccc2)sc1NC(=O)c1ccc([N+](=O)[O-])cc1`, for which the inhibition was 22%.

Turning to `O=C(NCCOc1cccc2ccccc12)Nc1cc(F)c(F)cc1Cl`, the inhibition is 0%.

`Oc1c(Br)ccc(Cl)c1C=Nc1cccc2nsnc12`: the inhibition is 8%.

With `Cc1ccc(-c2nc(N/N=C/c3ccccc3Cl)c3ccccc3n2)cc1`, the inhibition was 58% (active).

For `O=S(=O)(NC1CCCCCCC1)c1ccc(F)cc1`, the inhibition is 7%.

In the case of `COc1ccc(C(=O)NC(=S)Nc2ccc(-c3nc4ccc(C)cc4o3)cc2)cc1[N+](=O)[O-]`, the inhibition is 54% (active).

In the case of `CCCOC(=O)C1=C(C)NC2=C(C(=O)CCC2)C1c1cccc(O)c1` (configuration not stated), the inhibition was 2%.

Turning to `N#CC1=C(SCC(=O)Nc2ccccc2)NC(=O)CC1c1ccco1` (configuration not stated), the inhibition is 7%.

Take `O=C1CCCC2=C1C(c1ccccc1Cl)Nc1ccc(C(=O)c3ccccc3)cc1N2` (configuration not stated): the inhibition was 1%.

For `CCN(CC)CCOc1c(Cl)cc(C)cc1Cl`, the inhibition is 2%.

For the molecule `O=C(Nc1ccc(Cl)cc1)O/N=C\c1ccc(Br)cc1`, the inhibition was 29%.

As to `CS(=O)(=O)N(Cc1ccc(C(=O)Nc2cccc(C(F)(F)F)c2)cc1)c1cccc(Cl)c1`, the inhibition is 0%.

As to `Cc1cccc(N2C(=O)NC(=O)/C(=C/c3cccn3-c3ccc([N+](=O)[O-])cc3)C2=O)c1`, the inhibition is 54% (active).

In the case of `O=S(=O)(NCCSCc1ccccc1)c1ccc(Cl)cc1`, the inhibition is 15%.

For `COc1cc(OC)cc(C(=O)Nc2cccc(-c3nc4ccccc4s3)c2)c1`, the inhibition was 5%.

With `COc1cc(/C=C(\C#N)C(=O)Nc2ccc(F)cc2)c([N+](=O)[O-])cc1OC`, the inhibition was 3%.

With `O=C(Nc1ccc2nn(-c3ccccc3)nc2c1)c1ccc(Cl)c([N+](=O)[O-])c1`, the inhibition is 21%.

As for `COC(=O)C(=C/C(C)=C/c1ccco1)C(=O)OC`, the inhibition is 1%.

`Cc1ccc(-c2nc3ccccc3[nH]2)cc1NC(=O)c1cc2ccccc2o1`: the inhibition is 8%.

As for `COc1ccc(C2=CC(=O)c3ccccc3C2=O)cc1`, the inhibition was 40%.

On to `CCOC(=O)C1=C(C)N=c2s/c(=C\c3ccc(-c4ccc(OC)cc4[N+](=O)[O-])o3)c(=O)n2C1c1ccc(SC)cc1` (configuration not stated), for which the inhibition was 52% (active).

Regarding `CCc1ccc(-c2nc3cc(NC(=O)c4ccc(C)c([N+](=O)[O-])c4)ccc3o2)cc1`, the inhibition was 35%.

In the case of `CCc1ccc(-c2nc3cc(NC(=O)Cc4ccc(Cl)cc4)ccc3o2)cc1`, the inhibition is 25%.

Take `CCN(CC)c1nc2c(s1)C(=O)CC(C)(C)C2`: the inhibition is 0%.

With `Cc1cc(=O)[nH]c(N/N=C/c2cccnc2)n1`, the inhibition is 0%.

Consider `CCOc1ccc(NC(=O)/C(C#N)=C\c2ccc(O)c(OCC)c2)cc1`, for which the inhibition is 20%.

With `CC(NC(=O)/C(C#N)=C/c1ccc(N(C)C)c(Br)c1)c1ccccc1` (configuration not stated), the inhibition was 15%.

`O=C1OC(c2ccccc2)=C/C1=C\c1c(Cl)cccc1Cl`: the inhibition was 50% (active).

Consider `COc1cc(C(=O)NN2C(=O)/C(=C/c3ccccc3)SC2=S)ccc1O`, for which the inhibition was 4%.

Take `CC1=C(C(=O)OCCc2ccccc2)C(c2ccc(C)s2)NC(=O)N1` (configuration not stated): the inhibition is 19%.

As for `CCN1C(=O)/C(=C\c2cccc(O)c2)SC1=S`, the inhibition was 28%.

Consider `COc1ccc(Nc2nc(-c3cc4cc(OC)ccc4oc3=O)cs2)cc1`, for which the inhibition was 13%.

For the molecule `Cc1ccc(-c2nc3cc(NC(=S)NC(=O)c4cccs4)ccc3o2)cc1`, the inhibition is 7%.

On to `C=CCN1C(=O)/C(=C\c2ccc(-c3ccc(C(=O)OCC)cc3)o2)C(=O)NC1=S`, for which the inhibition was 45%.

Consider `O=C1NC(=O)/C(=C\c2ccc(Cl)cc2Cl)S1`, for which the inhibition is 16%.

In the case of `C=CCC(C(=O)c1ccccc1)C(=O)C(C)(C)OC` (configuration not stated), the inhibition was 7%.

With `Cc1ccc(C(=O)Nc2ccc3oc(-c4ccccc4Cl)nc3c2)cc1[N+](=O)[O-]`, the inhibition is 55% (active).

Turning to `COc1ccc(OCC(=O)N=Nc2c(O)n(C)c3c(C)cccc23)c(Br)c1`, the inhibition is 4%.

In the case of `CCOC(=O)c1ccccc1NC(=O)c1cnn2c1NC(c1ccccc1)CC2C(F)(F)F` (configuration not stated), the inhibition is 17%.

Regarding `COc1cc(/C=C/C(=O)c2c(-c3ccccc3)c3cc(Cl)ccc3[nH]c2=O)cc(OC)c1OC`, the inhibition was 3%.

On to `O=C(COc1ccc(Br)cc1Cl)Nc1ccc2c(c1)OCCO2`, for which the inhibition is 50% (active).

With `c1ccc(N2N=C(c3cccs3)CC2c2cccs2)cc1` (configuration not stated), the inhibition was 6%.

In the case of `CCCC(=O)Nc1ccc(NC(=O)c2ccccc2[N+](=O)[O-])cc1`, the inhibition is 7%.

On to `O=C(O)CC1SC(=NC(=O)c2ccco2)N(c2ccccc2)C1=O` (configuration not stated), for which the inhibition was 0%.

Take `O=C(O)c1c(Br)c(Br)c(Br)c(Br)c1C(=O)NCCC1=CCCCC1`: the inhibition is 0%.

On to `O=C(c1ccc(Cl)cc1)c1ccc(N2CCOCC2)c([N+](=O)[O-])c1`, for which the inhibition was 16%.

Turning to `O=[N+]([O-])c1ccc(/C=C/C=N/Nc2nc(N3CCOCC3)nc(N3CCOCC3)n2)cc1`, the inhibition was 2%.

Regarding `COc1ccccc1/C=C/C(=O)c1c(-c2ccccc2)c2cc(Cl)ccc2[nH]c1=O`, the inhibition was 60% (active).

With `CS(=O)(=O)N(CC(=O)NCCSCc1ccc(Cl)cc1)c1ccc(Cl)cc1`, the inhibition is 55% (active).

On to `CCOC(=O)C1=C(C)N=c2s/c(=C\c3ccc(-c4ccc(Cl)cc4)o3)c(=O)n2C1c1ccc(OC)c(OC)c1` (configuration not stated), for which the inhibition was 13%.

Turning to `O=C1S/C(=C/c2ccc(O)c(O)c2)C(=O)N1c1ccccc1`, the inhibition was 60% (active).

As to `O=C(COc1ccc(/C=N/NS(=O)(=O)c2ccccc2)cc1)Nc1ccc(F)cc1`, the inhibition was 4%.

As for `O=C(COC(=O)c1ccc2c(c1)OCCO2)c1ccc(Br)cc1`, the inhibition is 0%.

In the case of `CC(Oc1ccc(/C=C2/SC(=O)NC2=O)cc1)C(=O)O` (configuration not stated), the inhibition is 10%.

Turning to `Cc1cc(Br)cc(C)c1NC(=O)c1cccnc1`, the inhibition is 2%.

`Oc1ccc(Cl)cc1-c1cc(-c2ccc(Cl)cc2)n[nH]1`: the inhibition is 0%.

On to `COc1cccc2c1NC(c1ccc(F)cc1)C1CC=CC21` (configuration not stated), for which the inhibition is 35%.

For `O=C(c1ccccc1)c1ccc(NC(=O)c2sc3ccccc3c2Cl)cc1`, the inhibition was 18%.

Turning to `O=C(Nc1nc(-c2ccc(Cl)cc2)cs1)c1ccc([N+](=O)[O-])cc1`, the inhibition is 51% (active).

In the case of `CCOc1ccccc1N1COc2ccc3ccccc3c2C1`, the inhibition is 14%.

On to `COc1ccc(-c2noc(-c3cccc(I)c3)n2)cc1`, for which the inhibition was 22%.

Consider `Cc1cccc(N2C(=O)c3ccc(-c4nc5ccccc5c(=O)o4)cc3C2=O)c1`, for which the inhibition was 37%.
